Screen size: about 1,200 compounds; about 290 (24%) were called active. About 9% were inconclusive and are not listed. How the calls were made is not given here. A selection follows. Entries that show only a call come without a potency. Potency and affinity values are given separately.

This assay can be described thus: LCL viability reduction – cell-based, plate reader, cherry-picks, set 2, cytotoxicity control, dose response (AID 504882). The conditions noted are these: EBV lymphoblastoid cells (LCL) viability; series mostly up to 19.5 µM.
For the compound `CC(C)c1ccc(OCc2cccc(C(=O)N/N=C/c3cccnc3)c2)cc1`, the compound was called inactive.
Turning to `CC(C)(C)c1ccc(-c2noc(CCC(N)=O)n2)cc1`, the call was inactive.
Turning to `COCCn1c(SCC(=O)NCc2ccco2)nnc1-c1c[nH]c2ccccc12`, the compound was classed as inactive.
Turning to `CCOC(=O)C1=C(C)NC(C)=C(C(=O)OCC)C1C(=O)OCC(=O)N(C)C1CCS(=O)(=O)C1` (centres undefined), the call was inactive.
The entry for `COc1ccc(-c2csc3ncnc(NCCCO)c23)cc1` is “inactive”; for `COc1cc(C2NC(=O)NC(C)=C2C(=O)OC2CCCC(C)C2)cc(Br)c1O` (centres undefined) it is “inactive”; for `COc1cccc(CC(=O)NNC(=O)c2ccc3c(c2)OCO3)c1` it is “inactive”.
As for `CCCN(CC)c1ncnc2[nH]ncc12`, the compound was classed as inactive.
In the case of `Cc1cc(N2CCOCC2)c2c(N)c(Br)cc(C)c2n1`, the result was inactive.
The entry for `CCOc1ccccc1C(=O)NC1CC2CCCC(C1)N2Cc1nnnn1Cc1ccco1` (centres undefined) is “inactive”.
Consider `Nc1ncnc(N2CCc3ccccc32)c1[N+](=O)[O-]`, for which the compound was called inactive.
Take `CC(=O)Nc1ccc(C=NNc2nnc(NN=Cc3ccc(NC(C)=O)cc3)c3ccccc23)cc1`: the call was inactive.
Regarding `CCn1c2ccccc2c2cc(NC(=O)c3ccccc3-c3ccccc3C(=O)O)ccc21`, the compound was called inactive.
The same measure for `CCn1c(NC(=O)c2ccc(C)cc2)c2ccccc2nc1=O`: “inactive”.
As for `CCCN(CCC)c1ncnc2nc[nH]c12`, the call was inactive.
The entry for `COc1ccc(CC(C)NCC(O)c2ccc(O)c(NC=O)c2)cc1` (centres undefined) is “inactive”.
The entry for `O=C(c1cccs1)N1CC=C(c2ccccc2)CC1` is “inactive”; for `CCN1C(=O)[C@@H]2[C@@H](c3ccc(-c4ccc(Cl)c(Cl)c4)cc3)N3CCC[C@@]3(C(=O)OC)[C@@H]2C1=O` it is “inactive”.
`CCOC(=O)N1CCN(C(=O)C2CCC(=O)N(Cc3ccccc3OC)C2)CC1` (centres undefined): the result was inactive.
The entry for `Cc1ccc(-c2cc(N)n3nc(-c4ccc(C)cc4)cc3n2)cc1` is “inactive”; for `Fc1ccc2[nH]c3c(N4CCN(c5ccccc5)CC4)ncnc3c2c1` it is “inactive”; for `O=[N+]([O-])c1ccc2ncnc(N3CCN(Cc4ccc5c(c4)OCO5)CC3)c2c1` it is “inactive”.
The same measure for `CC(C)(C)OC(=O)N1Cc2ccccc2C[C@H]1C(=O)NCC(=O)Nc1ccc2c(c1)OCCO2`: “inactive”; for `O=C(C1CCCCC1)N1CCN(c2ncccn2)CC1`: “inactive”.
Regarding `COC(=O)c1ccccc1NC(=O)CC(=O)Nc1ccccc1C(=O)OC`, the outcome was inactive.
The entry for `O=C(NCCCN1CCCCC1)c1ccc2c(c1)NC(=O)c1ccccc1S2` is “inactive”; for `CCOc1ccc(NC(=O)c2ccc(N3CC4CC(C3)c3cccc(=O)n3C4)c(NC(=O)c3cccnc3)c2)cc1` (centres undefined) it is “inactive”.
The entry for `CSc1ccccc1OCc1cc(C(=O)N2CCC[C@H]2C(N)=O)no1` is “inactive”.
The entry for `COC(CNC(=O)c1ccc(N2CCC3(CC2)OCCO3)c([N+](=O)[O-])c1)OC` is “inactive”; for `Cc1ccnc(NC(=O)c2ccc(C(=O)c3ccccc3)cc2)c1` it is “inactive”; for `COc1ccc(C(=O)Nc2cc(C)c(NC(=O)c3ccccc3OC)cn2)cc1` it is “inactive”.
`COc1ccccc1-c1ccccc1C1=CC(=O)CC(C)(C)C1=O`: the compound was called inactive.
The same measure for `COc1ccc(C2=NN(C(=O)CSC3=NN4CCCC(=O)N=C4S3)C(c3cccc(OC)c3OC)C2)cc1` (centres undefined): “inactive”; for `O=C(O)c1ccc(N/N=C/c2cc3cc4c(cc3nc2Cl)OCCO4)cc1`: “inactive”; for `Clc1ccc(-c2ccnc(Oc3ccc4ccccc4c3)n2)cc1`: “inactive”.
The entry for `CCOC(=O)[C@H]1[C@H]2COc3ccc(OC)cc3[C@@H]2N2C(=O)CN(C)C(=O)[C@@]12C` is “inactive”; for `CN(C)CCCC1(c2ccc(F)cc2)OCc2cc(C#N)ccc21` (centres undefined) it is “inactive”.
The entry for `CC1(C)Cc2nc3sc4c(SCC(=O)O)ncnc4c3cc2CO1` is “inactive”.
As for `COc1ccc(C=C2OC(=O)C(C(C)=O)=C2O)cc1`, the result was inactive.
The entry for `COc1ccc(-c2oc3ncnc(NCCN4CCOCC4)c3c2-c2ccc(OC)cc2)cc1` is “inactive”; for `CCN(CC(=O)Nc1ccc(NC(C)=O)cc1)C(=O)c1cccnc1Sc1ccc(C)c(C)c1` it is “inactive”.
The entry for `COc1ccc(N2Cc3cccc(C(=O)NC(C)CCc4ccco4)c3C2=O)cc1` (centres undefined) is “inactive”; for `COc1ccc(-c2cc(C(=O)N3CCCC3)no2)cc1` it is “inactive”; for `CC(Sc1nc(-c2ccc(F)cc2)cs1)C(=O)N1c2ccccc2CC1C` (centres undefined) it is “inactive”.
Turning to `Cc1ccc(CN2C(=O)CCC2C(=O)NCCCN2CCC(C)CC2)cc1` (centres undefined), the compound was classed as inactive.
The entry for `Cc1cnc(NC(=O)c2ccc(OCC3CCCO3)cc2)s1` (centres undefined) is “inactive”; for `CCN(CC)S(=O)(=O)c1cccc(-n2c(O)c(C=Nc3ccccc3C(=O)O)c3ccccc3c2=O)c1` it is “inactive”.
With `O=C(O)c1ccc(N/N=C/c2ccc3ncccc3c2)cc1`, the compound was called inactive.
The entry for `CCN(CC)S(=O)(=O)c1ccc(N=NC2=C(O)CCCC2=O)cc1` is “inactive”; for `COc1ccc(C(=O)CN(CCC(=O)O)S(=O)(=O)c2ccc([N+](=O)[O-])cc2)cc1` it is “inactive”.
The entry for `O=C(NCCc1ccccc1)c1ccc2nccnc2c1` is “inactive”; for `CCN(C(=O)CSc1nnc(Nc2cccc(C)c2C)s1)C1CCS(=O)(=O)C1` (centres undefined) it is “inactive”.
The entry for `CCCC(C)NC(C)C(=O)NC1CCCC1` (centres undefined) is “inactive”; for `COCCNC(=O)C1CCC(CNS(=O)(=O)c2ccccc2)CC1` (centres undefined) it is “inactive”; for `Cc1ccc(-c2nnn(CC(=O)N(Cc3ccco3)C(C(=O)NC(C)(C)C)c3ccncc3)n2)o1` (centres undefined) it is “inactive”.
On to `COCCCNC(=O)CN1C(=O)COc2ccc(S(=O)(=O)N3CCOCC3)cc21`, for which the call was inactive.
The same measure for `O=C(CN1C(=O)c2ccccc2S1(=O)=O)c1ccccc1F`: “inactive”; for `CN(Cc1ccccc1)c1nc(N)c([N+](=O)[O-])c(NCc2ccccc2)n1`: “inactive”; for `CCCCCn1c(N2CCOCC2)nc2c1c(=O)n(CC(N)=O)c(=O)n2C`: “inactive”.
Consider `NC(=O)N/N=C/c1ccc(N2CCOCC2)s1`, for which the compound was called inactive.
The entry for `CCCCCC(=O)N1C[C@@H](O)[C@H](n2cc(C3CC3)nn2)C[C@@H]1c1ccc(C)cc1` is “inactive”.
The entry for `CCN1CCN(Cc2ccc(NC(=O)c3ccc(C)c(NC(=O)N4CCNC4=O)c3)cc2C(F)(F)F)CC1` is “inactive”.
The entry for `CCN1CCN(Cc2ccc(NC(=O)c3ccc(C)c(NC(=O)c4cccc5[nH]ccc45)c3)cc2C(F)(F)F)CC1` is “inactive”.
Take `COc1ccc(/C(CC2OC(=O)c3ccccc32)=N\NC(N)=O)cc1` (centres undefined): the outcome was inactive.
For the compound `c1ccc2c(-c3ccncc3)c[nH]c2c1`, the outcome was inactive.
In the case of `C[C@@H]1CN([C@@H](C)CO)C(=O)c2cc(NC(=O)Nc3ccccc3)ccc2O[C@H]1CN(C)C(=O)Nc1cccc2ccccc12`, the compound was classed as inactive.
Consider `c1ccc(C2c3[nH]c4ccccc4c3CCN2Cc2cccn2-c2ccccn2)nc1` (centres undefined), for which the outcome was inactive.
The same measure for `COc1ccccc1NC(=O)C(=O)N/N=C(\C)CC(=O)Nc1ccccc1C(F)(F)F`: “inactive”; for `COc1ccc(C(=O)N2CC(=O)Nc3ccccc32)cc1S(=O)(=O)N1CCCC1`: “inactive”.
For `COc1ccc(N2C(=O)CC(Sc3nnc(-c4ccccc4)o3)C2=O)cc1` (centres undefined), the compound was called inactive.
Consider `COc1cc(OC)cc(-c2c(C#Cc3ccsc3)c3cc(-c4cc(OC)c(OC)c(OC)c4)ccc3n2C)c1`, for which the call was inactive.
The same measure for `Cc1nc(N)nc(SCc2ccc([N+](=O)[O-])cc2)c1N`: “inactive”.
With `COCCCn1cnnc1SCC(=O)Nc1ccc(S(=O)(=O)N2CCCC2)cc1`, the compound was called inactive.
The same measure for `O=C(CCN1CCC(c2ccccc2)C1)c1ccc2c(c1)OCCO2` (centres undefined): “inactive”.
With `COCCn1c(C)cc(C(=O)COC(=O)C23CC4CC(CC(O)(C4)C2)C3)c1C`, the compound was classed as inactive.
With `CC(C)OCCCNC(=O)C1CCC(CNS(=O)(=O)c2ccccc2)CC1` (centres undefined), the compound was classed as inactive.
Consider `COC(=O)c1cc2n(n1)CCN(Cc1ccccc1Cl)C2=O`, for which the call was inactive.
The same measure for `COc1ccc(OC)c2c1sc(=NC(=O)c1ccco1)n2C`: “inactive”; for `CCc1cc2c(Sc3nc4ccccc4s3)ncnc2s1`: “inactive”; for `c1ccc(-n2nnc3c(N4CCOCC4)ncnc32)cc1`: “inactive”.
The entry for `Cc1ccc(CNC(=O)C2CCN(S(=O)(=O)c3c(C)noc3/C=C/c3ccco3)CC2)cc1` is “inactive”; for `COc1cc(Cl)cc(C(c2c(C(=O)O)[nH]c3ccccc23)c2c(C(=O)O)[nH]c3ccccc23)c1O` it is “inactive”; for `Cn1cccc1C(=O)OCC(=O)Nc1ccc2c(c1)OCO2` it is “inactive”.
For `O=C(Nc1cccc(Cl)c1)Nc1cccc(C(=O)O)c1`, the outcome was inactive.
For `Cc1ccc(C(=O)N2CCN(c3ccc(NC(=O)CSc4ccc(Cl)cc4)cc3)CC2)cc1`, the call was inactive.
The same measure for `CC1CCN(c2ccc(-c3ccc(NC(=O)C(F)(F)F)cc3)nn2)CC1`: “inactive”.
With `CSc1ccccc1NC(=O)CN1CCCCC1C` (centres undefined), the call was inactive.
For the compound `Cc1ccnc(NC(=O)c2cccc(NC(=O)c3ccc(Cl)c(Cl)c3)c2)c1`, the compound was classed as inactive.
The same measure for `Cn1cccc1CC(=O)NNC(=S)Nc1ccccc1Cl`: “inactive”; for `Cc1ccc(NC(=S)NCc2cccs2)cc1`: “inactive”; for `S=C(NN=C1C2CC3CC(C2)CC1C3)Nc1ccccc1`: “inactive”.
Regarding `COc1ccccc1NC(=S)NN=C(C)c1ccccn1`, the outcome was inactive.
For the compound `CC(=O)NC(CCS(C)(=O)=O)C(=O)Nc1ccc(Cl)c(Cl)c1` (centres undefined), the compound was classed as inactive.
On to `COCCCNCC1C(Oc2ccc(Cl)cc2)C(=O)N1c1ccccc1C` (centres undefined), for which the outcome was inactive.
Consider `O=c1cc(Cl)nc2ccccn12`, for which the outcome was inactive.
The entry for `CCCc1nc(SCC(=O)NCc2ccco2)c2c(=O)n(C)c(=O)n(C)c2n1` is “inactive”.
The entry for `COC(=O)[C@@]1(Cc2ccccc2)[C@H]2C(=O)N(Cc3ccccc3)C(=O)[C@H]2[C@H]2CN=C(SCc3ccc(Cl)cc3)N21` is “inactive”.
Turning to `CCOCCCNC(=O)CN1C(=O)/C(=C\c2ccc(C)cc2)Sc2ccccc21`, the outcome was inactive.
On to `O=C1NC(c2cccc(OCc3ccccc3)c2)Nc2ccccc21` (centres undefined), for which the outcome was inactive.
For `COc1ccccc1C1(CC(=O)O)CCOC(C)(C)C1` (centres undefined), the outcome was inactive.
In the case of `Clc1cccc(CN2CCCCCC2)c1`, the outcome was inactive.
The same measure for `O=C(c1ccccc1Br)N1CCN(Cc2ccc3c(c2)OCO3)CC1`: “inactive”; for `Fc1cccc(Cl)c1/C=N/n1c(-c2cccnc2)n[nH]c1=S`: “inactive”; for `Cn1c(-c2ccccc2)cnc1SCC(=O)N1CCCCC1`: “inactive”.

For the origin of these results see PubChem BioAssay AID504882 (Broad Institute, 2011).
